Results published in PubChem BioAssay AID1479 (National Center for Advancing Translational Sciences (NCATS), 2009).
In all, about 280,000 compounds went through this assay and about 820 (0.29%) were called active. Another 1% or so got no clear call; they are omitted. The call rests on the fitted dose curve; in most records, active means well fitted curve in either direction with a large enough effect; inconclusive means small, poorly fitted or top-dose-only effect; inactive means flat fitted curve, though single readings scatter. Many of the other results were omitted from the sample, so actives are more common in it than they were.

assay: Total Fluorescence Counterscreen for Inhibitors of the Interaction of Thyroid Hormone Receptor and Steroid Receptor Coregulator 2; details: TRb/SRC2 Texas Red total fluorescence interference; series mostly up to 106 µM; fluorescence change, negative = quenching: at the top concentration
Procedure, shortened: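 Human TRβ ligand-binding domain (0.6 uM) and Texas Red SRC2 peptide (20 nM) in Tris buffer with 1 uM T3 and 5% DMSO were incubated with pinned compound for 5 hr at ambient temperature. Total fluorescence was computed as S + 2P (555/632 nm).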
On the % scale 0 is the no-effect control and ±100 the full control effect; potency means the concentration at half of the fitted maximal effect; tags describe the fitted curve by direction and shape or compound fluorescence and quenching.

| SMILES | fluorescence change, negative = quenching | Potency |
| --- | --- | --- |
| CCc1ccccc1NC(=O)Cn1c(=O)n(-c2cccc(C)c2)c(=O)c2c1c1cc(OC)ccc1n2C | -1.44% (inactive) | – |
| O=C(Nc1ccon1)c1sc2ccccc2c1Cl | -5.33% (inactive) | – |
| O=C(NCC(c1ccc(Cl)cc1)N1CCOCC1)c1ccccc1F (centres undefined) | 10.2% (inactive) | – |
| CC1(C)C(=O)N(Cl)C(=O)N1Cl | 2.55% [at 201 µM] (inactive) | – |
| COc1ccc(-c2c(C)nn3c(N4CCC(C(=O)NCCC(C)C)CC4)cc(C)nc23)cc1OC | 1.53% (inactive) | – |
| Cc1ccccc1C(=O)N(Cc1ccc(N(C)C)cc1)CC1CCCO1 (centres undefined) | 0.685% (inactive) | – |
| N#C/C(=C/c1ccc(N2CCOCC2)o1)C(=O)N1CCOCC1 | – | 44.7 µM [fluorescent] (active) |
| N#C/C(=C/c1ccc(N2CCCCC2)o1)C(=O)NCCc1c[nH]c2ccccc12 | -0.527% (inactive) | – |
| Cc1ccc(-n2c(SCC(=O)c3ccccc3)nc3c([nH]c4ccccc43)c2=O)cc1 | -3.63% (inactive) | – |
| COc1cc(OC)cc(-c2nc3nc(C)c(CCC(=O)Nc4ccccc4)c(C)n3n2)c1 | -5.62% (inactive) | – |
| COc1cc(OC)cc(C(=O)Nc2ccc3nc(Nc4cccc(C(F)(F)F)c4)cc(C)c3c2)c1 | -12.6% (inactive) | – |
| O=C(NCCc1ccccc1)c1ccc2c(c1)N(Cc1ccccc1)C(=O)c1ccccc1S2(=O)=O | -5.87% (inactive) | – |
| Cc1ccc(S(=O)(=O)N2CCCc3cc(NS(=O)(=O)c4cc(C)ccc4C)ccc32)cc1 | -1.28% (inactive) | – |
| CN1c2ccc(Cl)cc2-c2nc(SCC(=O)Nc3cc(F)ccc3F)ncc2S1(=O)=O | 0.99% (inactive) | – |
| COc1ccc2c(CN3CCN(S(=O)(=O)c4cccs4)CC3)cc(=O)oc2c1 | 5.04% (inactive) | – |
| CC(C)(C)OC(=O)N1CCC(c2c(C(=O)NCc3ccccn3)cnn2-c2ccc(F)cc2)CC1 | -1.16% (inactive) | – |
| OCCC(F)(F)C(F)(F)C(F)(F)C(F)(F)C(F)(F)C(F)(F)C(F)(F)C(F)(F)F | -3.95% [at 201 µM] (inactive) | – |
| COc1ccc(CCN2C(=O)N(c3cccc(OC)c3)C(=O)C2CC(=O)Nc2ccccc2)cc1 (centres undefined) | -1.82% (inactive) | – |
| CCOc1cc(NC(=S)NCc2ccco2)c(OCC)cc1NC(=O)c1ccco1 | -0.963% (inactive) | – |
| Cc1ccc(Cl)cc1N(C)C(=O)Cn1nc(Cc2cccnc2)c2ccccc2c1=O | -1.68% (inactive) | – |
| Cc1ccc(S(=O)(=O)N(Cc2nc(-c3ccc(Cl)cc3)no2)C2CCCCC2)cc1 | -9.51% (inactive) | – |
| Cc1ccc(C(=O)Nc2cc3c(cc2N2CCCC2)n(C)c(=O)c(=O)n3C)cc1 | 5.45% (inactive) | – |

| SMILES | fluorescence change, negative = quenching | Potency |
| --- | --- | --- |
| COc1ccccc1NC(=O)c1cc(S(=O)(=O)NCCc2ccccc2)ccc1F | -1.18% (inactive) | – |
| CCc1c(C(=O)O)c(=O)cnn1-c1ccc(Cl)cc1 | -12.7% [at 201 µM] (inactive) | – |
| CCc1nnc2c3ccccc3nc(N3CCN(c4ccc(C)cc4C)CC3)n12 | -3.56% (inactive) | – |
| CCCCNC(=O)c1ccc2c(c1)NC(=O)C(C(C)C)N2 (centres undefined) | – | 0.0562 µM [quencher] (active) |
| CC(C)Sc1oc(-c2cccs2)nc1S(=O)(=O)c1ccc(Cl)cc1 | -1.53% (inactive) | – |
| CC(=O)N(CCN(C(C)=O)C(C)=O)C(C)=O | -0.655% [at 201 µM] (inactive) | – |
| CC(C)CC(=O)NCC(c1ccc2c(c1)OCO2)N1CCN(c2ccc(F)cc2)CC1 (centres undefined) | -0.0801% (inactive) | – |
| Cn1c(=O)c2c(ncn2CC(=O)Nc2cccc(C(F)(F)F)c2)n(C)c1=O | -1.15% (inactive) | – |
| Cn1c2ccccc2c(=O)c2c(O)cccc21 | -3.09% (inactive) | – |
| O=c1cc(-c2ccc(O)c(O)c2)oc2cccc(O)c12 | -7.29% (inactive) | – |
| CC(NC(=O)c1cc2c(=O)n3ccccc3nc2n(C(C)C)c1=N)c1ccccc1 (centres undefined) | -1.91% (inactive) | – |
| CCOC(=O)c1ccc2c(c1)N(Cc1cccc(OC)c1)C(=O)c1ccccc1S2(=O)=O | -1.32% (inactive) | – |
| COc1ccccc1N1CCN(c2ncnc3onc(-c4ccc(F)cc4)c23)CC1 | -4.64% (inactive) | – |
| CCn1c(=O)c(=O)n(CC)c2cc(N3CCCCC3)c(NC(=O)c3ccc(Cl)cc3)cc21 | -11.1% (inactive) | – |
| CC1(C)C(=O)N(Br)C(=O)N1Br | 0.683% [at 201 µM] (inactive) | – |
| CCOC(=O)c1cccc(NC(=O)c2cc(S(=O)(=O)N3CCCC(C)C3)cn2C)c1 (centres undefined) | 0.77% (inactive) | – |
| CCn1c(=O)cc(OCC(=O)Nc2cc(Cl)c(OC)cc2OC)c2ccccc21 | -3.2% (inactive) | – |
| CCc1cccc(NC(=O)Cn2nc(CC)n3c(cc4cc(C)ccc43)c2=O)c1 | -3.05% (inactive) | – |
| COCCNC(=O)Nc1ccc2nc(-c3ccco3)c(-c3ccco3)nc2c1 | – | 28.2 µM [quencher] (active) |
| Cn1c(SCC(=O)N2CCCc3ccccc32)ncc(C(=O)Nc2ccc(F)cc2)c1=O | 0.932% (inactive) | – |
| Cc1ccc(CN2CCCn3nc(C(=O)NCc4ccccc4Cl)cc3C2=O)cc1 | -1.63% (inactive) | – |
| Fc1ccc(CN2CCc3nc(Nc4ccccc4)ncc3C2)cc1F | -1.99% (inactive) | – |

| SMILES | fluorescence change, negative = quenching | Potency |
| --- | --- | --- |
| COC(=O)c1ccc(CSc2nncn2C)cc1 | 0.728% (inactive) | – |
| O=C(Nc1ccc2nccnc2c1)c1ccco1 | -2.35% (inactive) | – |
| CCOc1cc(C2c3c(-c4ccc(Br)cc4)n[nH]c3C(=O)N2c2ccc(Cl)cc2)ccc1O (centres undefined) | 0.442% (inactive) | – |
| CN(C(=O)CSc1nnc(NC(=O)Nc2ccccc2)s1)c1ccccc1 | -1.97% (inactive) | – |
| Cc1cccc(C(C)C)c1NC(=O)C(NS(=O)(=O)c1cccc2nsnc12)c1ccccc1 (centres undefined) | -0.208% (inactive) | – |
| Cc1ccc(C)c(N2CCN(C(c3ccccc3)c3nnc(-c4ccccc4)o3)CC2)c1 (centres undefined) | 0.0308% (inactive) | – |
| CC(Nc1ccc(-c2nc(-c3ccco3)no2)cc1[N+](=O)[O-])c1ccccc1 (centres undefined) | -1.44% (inactive) | – |
| O=C(NCc1cccnc1)C(=O)NCC(c1cccnc1)N1CCN(c2ccccc2)CC1 (centres undefined) | 6.49% (inactive) | – |
| Cc1ccccc1CNC(=O)CCc1cn(Cc2ccccc2C)c2ccccc12 | -3.5% (inactive) | – |
| O=C(CC1N=C2c3ccccc3N=C(SCc3cccc(Cl)c3)N2C1=O)NCc1ccc2c(c1)OCO2 (centres undefined) | -0.205% (inactive) | – |
| CCN(C(=O)Cn1cc(S(=O)(=O)N2CCN(c3ccccc3F)CC2)c2ccccc2c1=O)c1ccc(C)c(C)c1 | -2.35% (inactive) | – |
| O=C(NCCCN1CCN(c2cccc(Cl)c2)CC1)c1nnc(Cc2ccc(F)cc2Cl)o1 | -0.155% (inactive) | – |
| Cc1[nH]c2ccccc2c1C(c1ccccc1)c1cccs1 (centres undefined) | -25.5% (inactive) | – |
| CCCN(CCC)CCNC(=O)c1ccc2c(c1)NC(=O)C(CS(=O)(=O)Cc1cccc(Br)c1)N2 (centres undefined) | -0.748% (inactive) | – |
| CCOc1ccc(CCNC(=O)C(CC)n2nc(C)n3c(cc4sccc43)c2=O)cc1OCC (centres undefined) | 0.796% (inactive) | – |
| Cc1ccc(N)c(S(=O)(=O)O)c1 | -6.26% [at 201 µM] (inactive) | – |
| CCOC(=O)c1ccc(NC(=O)CCS(=O)(=O)c2ccc(C)cc2)cc1 | -1.98% (inactive) | – |
| CC(C)CCCCCOC(=O)CS | -0.794% [at 201 µM] (inactive) | – |
| Cc1cccc(-n2ccnc2SCC(=O)Nc2cccc3ccccc23)c1C | -1.04% (inactive) | – |
| COc1ccc(-c2cn(-c3ccc(OC)cc3)c(=S)[nH]2)cc1 | -1.99% (inactive) | – |
